TIM10 inh: inhibits growth of TIM10 yeast strain | inhibition, % at 10 µM | AID 463195 | 1.4% of 330,000 active | S. cerevisiae TIM10 strain growth, BacTiter-Glo luminescence, 24 h;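 active = inhibition of 40% or more at the single tested concentration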;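 also: wild-type TIM10 isogenic control strain grown at permissive 25 °C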
SKKanGAS inh: blocks kanamycin growth of S. pyogenes SKKanGAS strain; BacTiter-Glo, 6 h; inhibition, % at 7.5 µM; 1.3% of 300,000 active; AID 1662;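 active = mean replicate score, as percent of positive control median, at least 50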;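 also: strain carries kanamycin resistance gene driven by streptokinase promoter and grows in 40 µg/ml kanamycin; loss of luminescence reflects streptokinase promoter inhibition or plain growth inhibition; 0% = median of DMSO wells and 100% = positive control at its reference dose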
tim23-1 inh: growth inhibitors of tim23-1 mutant yeast | S. cerevisiae tim23-1 growth, BacTiter-Glo luminescence, 24 h | inhibition, % at 20 µM | 1.3% of 330,000 active;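 active = growth inhibition of the mutant yeast at or above 50%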;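 also: temperature-sensitive mutant grown at 25 °C; plate controls were DMSO-treated mutant yeast for no effect and medium wells lacking yeast for full effect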
tim10-1 inh: inhibits growth of tim10-1 mutant yeast; S. cerevisiae tim10-1 ts strain growth, BacTiter-Glo, 24 h; inhibition, % at 20 µM; 2.2% of 330,000 active; AID 463190;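 active = inhibition of at least 40%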;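 also: mutant grown at 25 °C; 0% = DMSO wells with yeast and 100% = wells holding no yeast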
NALP3 yeast inh: inhibitors of NALP3 inflammasome in yeast; Yeast reconstituted NLRP3/ASC/caspase-1, beta-gal luminescence, 24 h; inhibition, % at 10 µM; 0.39% of 330,000 active;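 active = inhibition of 50% or more; inactive = inhibition below 50%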;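 also: plate controls were induced DMSO wells for no effect and uninduced yeast grown without galactose for full effect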
PfHsp90 set2: growth inhibition of yeast expressing Plasmodium Hsp90 | S. cerevisiae expressing PfHsp90, BacTiter-Glo ATP, 48 h; yeast lacking PDR1 and PDR3 efflux regulators | inhibition, % at 9.4 µM | 0.32% of 310,000 active;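 active = every replicate shows inhibition above about 80%, whatever the replicate mean, limit read from the data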;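 also: 0% = DMSO neutral controls and 100% = 20 µM radicicol positive controls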
tim10-1 conf: confirmation of tim10-1 mutant yeast growth inhibitors | shares compounds with tim10-1 inh | S. cerevisiae tim10-1 ts strain growth, BacTiter-Glo, 24 h | inhibition, % at 20 µM | 56% of 7,400 active;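 active = inhibition of yeast growth at or above a set limit in either of two repeat tests at 20 µM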;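 also: tim10-1 mutant grown at permissive 25 °C to find synthetic lethal compounds; 0% = DMSO yeast wells and 100% = medium wells without yeast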
Numbers without * were called inactive; · = no result given. Shown are actives, neighbours in structure and some others; about 4.6% of the full set was active somewhere.

SMILES	TIM10 inh	SKKanGAS inh	tim23-1 inh	tim10-1 inh	NALP3 yeast inh	PfHsp90 set2	tim10-1 conf
CSCC[C@H](NC(=O)[C@@H]1Cc2c([nH]c3ccccc23)C2c3ccccc3C(=O)N21)C(=O)NCC1CCCO1 (stereo partly drawn)	-2	4	0	-9	0	-11	·
N#Cc1cn(-c2ccccc2)nc1-c1ccc2c(c1)OCCO2	7	0	2	16	5	-12	·
COc1ccc(C2CC(c3cccs3)=NN2C(=O)CSC2=NN3CCCC(=O)N=C3S2)cc1 (stereo not drawn)	24	11	43	41*	3	-4	23
O=C(Nc1cccc(C(F)(F)F)c1)C1CCN(S(=O)(=O)c2cccnc2)CC1	-3	7	6	-6	19	-1	·
COc1cccc(N2CCN(Cc3nc(N)nc(Nc4ccccc4)n3)CC2)c1	-17	34	2	18	-3	-13	·
Cc1cc(NC(=O)CN2C(=O)NC3(CCC(C)CC3)C2=O)no1 (stereo not drawn)	·	-1	·	·	·	-9	·
Cc1ccc(C(=O)C(C)OC(=O)c2nc(Cl)ccc2Cl)cc1 (stereo not drawn)	-8	-1	6	4	2	-1	·
CN(CC(=O)Nc1ccccc1Cl)C(=O)CN1C(=O)NC(c2ccccc2)(c2ccccc2)C1=O	7	·	1	4	-2	-2	·
CCOc1ncccc1C(=O)Nc1cccc(S(=O)(=O)N2CCOCC2)c1	10	·	24	11	9	25	·
O=C(CN1CCN(c2nc(-c3ccc(F)cc3)cs2)CC1)Nc1ccc2c(c1)OCO2	6	18	27	46*	20	-17	27
Nc1c(Br)cc(Br)c2c1-c1ccc([N+](=O)[O-])cc1C2	·	·	·	·	·	1	·
CCOC(=O)C1CCN(C(=O)C(=O)Nc2ccc3nc4n(c(=O)c3c2)CCCCC4)CC1	-4	-4	9	-9	5	20	·
Cc1ccc(NC(=S)Nc2cccc3ccccc23)cc1F	27	0	36	49*	27	-16	26
CC1(C)CC2CC(C)(CN2S(=O)(=O)c2cccc(N)c2)C1 (stereo not drawn)	35	-9	27	48*	2	22	39*
CC(C)n1c(O)c(N=NC(=O)Cn2ccc(C(F)(F)F)n2)c2ccccc21	15	-17	8	44*	-11	-9	28
CC1CN(C(=O)c2cc(Br)c(Br)s2)CC(C)O1 (stereo not drawn)	0	·	18	-5	37	-23	·
CCOC(=O)c1c(C)oc2ccc(O)c(CN(C)C)c12	10	1	21	22	18	17	·
CN(C)CCCNCC(=O)c1c(-c2ccccc2)n(C)c2ccccc12	·	-3	·	·	·	22	·
O=C(N/N=C/c1cccc(O)c1)c1ccc(COc2cccc3cccnc23)cc1	7	17	13	1	11	-20	·
CCC(=O)NC(c1ccco1)c1cc(Cl)c2cccnc2c1OC (stereo not drawn)	-4	·	0	4	-1	·	·
COc1cc(/C=C(/C#N)c2nc3ccccc3[nH]2)ccc1OCc1ccc(C(=O)O)o1	5	4	14	13	13	-2	·
O=S(=O)(Nc1ncccn1)c1ccc(NC(=S)Nc2cccc(Cl)c2)cc1	9	12	5	8	4	·	·
CCC(C(=O)c1ccc(O)cc1)c1ccccc1 (stereo not drawn)	20	-3	24	46*	-66	-5	28
O=C(Nc1nc2c(Cl)cccc2s1)C1CC1	-18	0	46	56*	0	32	-10
N/C(=N\OC(=O)c1cccc(Cl)c1)c1ccncc1	20	-12	22	42*	2	3	30*
SMILES	TIM10 inh	SKKanGAS inh	tim23-1 inh	tim10-1 inh	NALP3 yeast inh	PfHsp90 set2	tim10-1 conf
Cc1ccccc1CSc1nnc(-c2cnccn2)n1C	-8	-9	13	9	12	·	·
O=C1CN(C(=O)c2c(F)cccc2F)C(c2ccc(F)cc2)c2cc(Br)ccc2N1 (stereo not drawn)	7	-1	26	41*	-6	12	29*
N/C(=N\OC(=O)CC(c1ccccc1)c1ccccc1)c1cccnc1	37	-20	35	47*	17	4	61*
CCOC(=O)c1c(CSc2ccc(C)cc2)oc2ccc(O)cc12	-10	43	16	40	28	3	4
CC(=O)C1=C(C)OC(N)=C(C#N)C1c1cc2cccc(C)c2nc1Cl (stereo not drawn)	20	0	32	46*	28	35	25
O=C(NCc1ccc(F)cc1)c1ccc(N2CCc3ccccc32)c([N+](=O)[O-])c1	18	32	39	42*	27	0	26
COc1ccc(-c2noc(=O)n2Cc2ccccc2F)cc1	-1	1	20	17	31	-2	·
COc1cc(/C=C2\SC(=O)NC2=O)ccc1Oc1ccc([N+](=O)[O-])cc1[N+](=O)[O-]	8	13	3	17	8	-21	·
CCOC(=O)CN1C(c2ccc(O)cc2)Nc2ccc(Br)cc2C1c1ccccc1 (stereo not drawn)	32	5	44	46*	1	-11	18
C=C1CCC[C@]2(C)C[C@H]3OC(=O)C(CNC(CC)CO)[C@H]3CC12 (stereo partly drawn)	16	1	35	52*	-83	1	45*
Cc1cc(C)n(-c2nnc(NC(C)(C)C)nn2)n1	9	2	7	6	24	11	·
CCCCOP(=O)(c1ccc(N(C)C)cc1)C(O)c1ccccc1F (stereo not drawn)	31	-12	24	43*	0	-33	21
Cn1cc(Br)c(C(=O)NNC(=O)c2ccc(Cl)cc2)n1	-19	1	7	-13	8	-1	·
C=CCn1c(SCCCC)nc(O)cc1=O	2	15	-8	3	9	22	·
S=c1nc[nH]c2c1sc1nc(N3CCOCC3)c3c(c12)CCCC3	23	13	36	43*	2	-59	19
COc1ccc(-c2oc3ncnc(NCCCN4CCOCC4)c3c2-c2ccc(OC)cc2)cc1	29	21	48	41*	-1	28	23
COc1cc(C=O)ccc1OCCSc1ccc(C)cc1	-24	0	21	17	18	-6	·
COc1ccc(OC)c(-n2c(SCC(=O)Nc3cc(C)on3)nnc2-c2c[nH]c3ccccc23)c1	9	5	20	52*	0	-2	3
CCn1c(-c2cc(Br)cc(OC)c2O)nc2cc(S(=O)(=O)N(C)C)ccc21	19	-1	17	43*	-7	·	16
O=C(Nc1ccc(S(=O)(=O)NC2=NCCCCC2)cc1)c1ccccc1Cl	-12	-3	20	1	0	1	·
O=C1/C(=C\c2ccc(O)cc2)SC(=S)N1/N=C/c1ccc(O)cc1	24	12	35	41*	12	11	39*
CCN(CC)CCCN1C(=O)CSC1c1ccc([N+](=O)[O-])cc1 (stereo not drawn)	3	-14	14	8	8	-7	·

Screens deposited in PubChem BioAssay by several laboratories.
